Screens as filed in PubChem BioAssay.
Lassa entry inh: qHTS for Inhibitors of binding or entry into cells for Lassa Virus | actives 1.2% (n = 300,000) | Potency, µM (doses to about 37.9 µM), for inactives: top-dose activity change, negative = inhibition, usual class: inhibitors | Lassa virus pseudotype entry inhibition, cell reporter; calls by dose curve; tested in HEK293 cells; note: potency is the fitted concentration of half-maximal effect; nearly all actives have a fitted effect of over 50% in size
HCMV antiviral: qHTS Assay for inhibitors of the human cytomegalovirus (HCMV) | HFF cells, HCMV-luciferase reporter, 72 h; active compounds read low | activity change, negative = inhibition, % at 57.5 µM | actives 4.5% (n = 410,000); in the data active = activity change below about -60%; inconclusive = no clear call, values can overlap the other calls; inactive = above about -39%
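Two-dose cell screen: HFF monolayers treated with compounds and infected with luciferase-expressing HCMV at 1 PFU/cell, 72 h at 37C, then lysed for luciferase measurement.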
VACV mCherry inh: qHTS for Stage-Specific Inhibitors of Vaccinia Orthopoxvirus: mCherry Reporter Primary qHTS | Vaccinia virus mCherry reporter infection, fluorescence | Potency, µM (highest dose often 36.5 µM), inactives show top-dose activity change, negative = inhibition, most hits filed as inhibitors | actives 0.63% (n = 310,000) | AID 720579, 2013; calls by dose curve; tested in A549 cells; note: potency is the fitted concentration of half-maximal effect; nearly all actives have a fitted effect of over 35% in size
HCV inhibitor: qHTS Assay for Inhibitors of Hepatitis C Virus (HCV). AID 651820, 2012. Potency, µM (titrated, usually from 41.8 µM), inactives show top-dose activity change, negative = inhibition, usual class: inhibitors. actives 3.4% (n = 340,000). Huh7.5.1 HCVcc-Cre infection, luciferase reporter, 44 h; active = well fitted inhibition curve with a large enough effect; inconclusive = small, poorly fitted or top-dose-only effect, or another doubt; inactive = no such curve, though single readings can be large or run the other way; note: potency is the fitted concentration of half-maximal effect
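A cell-based infection assay in which seeded cells (1,000 per well) receive test compound after 4 h, are inoculated with HCVcc-Cre at approximately 0.5 moi, and are incubated 44 h before luminescence detection.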
VACV Venus inh: qHTS for Stage-Specific Inhibitors of Vaccinia Orthopoxvirus: Venus Reporter Primary qHTS | actives 0.46% (n = 330,000) | Vaccinia virus Venus reporter expression, fluorescence | AID 720580, 2013 | Potency, µM (titrated, usually from 36.5 µM), without a hit: at the highest dose activity change, negative = inhibition, usual class: inhibitors; calls by dose curve; tested in A549 cells; note: potency is the fitted concentration of half-maximal effect; nearly all actives have a fitted effect of over 30% in size
MARV entry inh: qHTS for inhibitors of binding or entry into cells for Marburg Virus; Marburg virus pseudotyped entry inhibition, cell reporter; actives 1.8% (n = 300,000); Potency, µM (top dose mostly 37.8 µM), inactives show top-dose activity change, negative = inhibition, hits mostly inhibitors; AID 540276, 2011; calls by dose curve; tested in HEK293 cells; note: potency is the fitted concentration of half-maximal effect
* = called active by the depositor; ! = not confirmed by another sample; [ ] = remark or other dose. An excerpt weighted towards active compounds, which were near 7.8% of everything screened. % is set by controls: 0 for no effect and ±100 for the full control effect.

How did COc1cccc(-c2csc(N3CCN(C(=S)Nc4cccc(C)c4)CC3)n2)c1 do in these assays?
HCMV antiviral: -67.1*; VACV mCherry inh: -23.4%; HCV inhibitor: inconclusive; VACV Venus inh: -20.4%

What do the screens show for `CCc1nc(Nc2ccc3c(c2)OCO3)c2oc3ccccc3c2n1`?
Lassa entry inh: -3.6%; HCMV antiviral: -22.7; VACV mCherry inh: inconclusive; HCV inhibitor: inconclusive; VACV Venus inh: -26.2%; MARV entry inh: inconclusive

What do the screens show for `CC1CCCN(C(=O)c2ccc3c(=O)n(Cc4ccc5c(c4)OCO5)c(=S)[nH]c3c2)C1` (centres undefined)?
Lassa entry inh: -27.0%; HCMV antiviral: -86.8*; HCV inhibitor: inconclusive; MARV entry inh: -19.6%

How did CC(C)c1c(C(=O)NCCN2CCOCC2)cnn1-c1nccc(-c2cccs2)n1 do in these assays?
VACV mCherry inh: -22.7%; VACV Venus inh: -13.4%

What do the screens show for `O=C(COc1ccccc1Cl)Nc1cccc(S(=O)(=O)N2CCCC2)c1`?
HCMV antiviral: inconclusive; HCV inhibitor: 10µM*

Results for Cc1ccc(OCC(=O)c2cc(C)n(-c3ccccc3)c2C)c([N+](=O)[O-])n1 ?
Lassa entry inh: inconclusive; HCMV antiviral: -98.6*; VACV mCherry inh: -11.9%; HCV inhibitor: inconclusive; VACV Venus inh: -7.9%; MARV entry inh: inconclusive

Results for CCn1c(C)cc(/C=C2/NC(=O)N(c3ccccc3)C2=O)c1C ?
Lassa entry inh: inconclusive; HCMV antiviral: -12.6; HCV inhibitor: -16.9%; MARV entry inh: -24.5%

Results for O=S(=O)(NCc1nc2cccnc2n1Cc1ccccc1Cl)c1ccc2c(c1)CCCC2 ?
Lassa entry inh: -1.6%[46.1 µM]; HCMV antiviral: -12.2; VACV mCherry inh: -7.5%; VACV Venus inh: -13.7%

Results for NC[C@H](O)c1ccc(O)c(O)c1 ?
Lassa entry inh: inconclusive; HCMV antiviral: -28.4; VACV mCherry inh: -14.4%; HCV inhibitor: 1.4%; VACV Venus inh: -3.9%; MARV entry inh: 14.1µM*!

Results for S=C(NCCc1ccccc1)N/N=C/c1cccc(Cl)c1Cl ?
Lassa entry inh: 5.0%; HCMV antiviral: -16.4; VACV mCherry inh: -15.7%; HCV inhibitor: -2.9%; VACV Venus inh: -28.7%; MARV entry inh: inconclusive

Results for O=c1[nH]c(NC2CCCCC2)nnc1Cc1ccccc1 ?
Lassa entry inh: 9.1%; HCMV antiviral: -4.7; HCV inhibitor: 11.5%; MARV entry inh: -0.1%

What do the screens show for `Nc1c(C(=O)NC2CC2)sc2nc3c(c(-c4ccco4)c12)CC/C3=C/c1ccco1`?
Lassa entry inh: 6.8%; VACV mCherry inh: -27.4%; HCV inhibitor: inconclusive; VACV Venus inh: 8.6%; MARV entry inh: 4.47µM*

Results for Cc1oc(-c2ccccc2F)nc1CS(=O)(=O)CC(=O)N1CCCCCC1 ?
HCMV antiviral: -23.4; VACV mCherry inh: inconclusive; HCV inhibitor: -26.8%; VACV Venus inh: -22.1%; MARV entry inh: 1.0%

What do the screens show for `CCOc1ccc(-c2n[nH]c3c2C(c2cccs2)N(c2ccc(Br)cc2)C3=O)cc1` (centres undefined)?
Lassa entry inh: inconclusive; HCMV antiviral: -98.6*; VACV mCherry inh: -20.1%; VACV Venus inh: -29.0%; MARV entry inh: inconclusive

How did Cc1sc2nc(SCC(=O)Nc3ccc(Cl)c(C(=O)O)c3)[nH]c(=O)c2c1C do in these assays?
Lassa entry inh: inconclusive; HCMV antiviral: 0.0; VACV mCherry inh: -17.6%; HCV inhibitor: 0.6%; VACV Venus inh: -11.3%; MARV entry inh: 12.6µM*

Results for CCOc1ccccc1CNC(=O)CSc1n[nH]c(-c2ccccc2Cl)n1 ?
Lassa entry inh: -24.9%[46.1 µM]; HCMV antiviral: -13.8; VACV mCherry inh: -20.4%; VACV Venus inh: -14.8%

Results for Cc1nc(C(=O)Nc2cc(F)cc(Cl)c2)sc1C1(C)CC(c2ccccc2)=NO1 (centres undefined) ?
HCMV antiviral: inconclusive; VACV mCherry inh: -14.3%; HCV inhibitor: 14.1µM*; VACV Venus inh: inconclusive
